# Assay outcomes (PubChem)
# Compounds with a hit are over-represented: about 2.8% of the library has one in this group of screens.
# Platelet DG rel: modulates dense granule release in human platelets; human platelet-rich plasma, SFLLRN dense granule ATP release, luminescence; AID 1663; hit rate 0.22% among 300,000; inhibition, %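 (compounds screened at 7.5 µM in platelet-rich plasma)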;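 active means mean replicate score, as percent of positive control, at or above 50; inconclusive means mean below 50 but at least one replicate at or above 50; inactive means mean and every replicate below 50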
# AHR act: human AHR activation | P35869 | AHR-responsive luciferase reporter cells, luminescence | activation, % at 5 µM | hit rate 2.5% among 320,000 | AID 2796; in the data active means activation above about 47%;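 further: 0% = vehicle wells and 100% = reference agonist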
# HIF activator: HIF pathway transcriptional activation | hit rate 0.32% among 300,000 | U2OS HRE-luciferase reporter, luminescence; normalized: DMSO 0%, desferrioxamine 100% | AID 1910 | activation, % at 7.5 µM (by protocol);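 active means mean activation of at least 10% of the iron chelator positive control signal, with at least half of replicates also reaching 10%; inconclusive means mean and replicate majority disagree about reaching 10%; inactive means mean and most replicates under 10%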
# pCIP destab: compounds decreasing mouse p/CIP protein stability. Q05BA5. F442A p/CIP-EGFP cells, EGFP fluorescence, 16 h. decrease of EGFP signal, % at 10 µM. hit rate 0.01% among 290,000;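 active means EGFP signal decrease of at least 30% at 10 µM or well 3 SD below plate mean, unless failing retest; inactive means the rest, including hits failing retest or dose response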
# PolyA inhibitor: yeast polyadenylation inhibition. AID 1875. activity score, % at 12 µM. S. cerevisiae SKY197-pL101 polyadenylation reporter, beta-gal luminescence; efflux-impaired pdr1/pdr3 knockout yeast; score 100 = 6 SD above DMSO. hit rate 0.02% among 300,000;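 active means lowest replicate activity score at least 50, where 100 means six control SD above control mean; inconclusive means lowest score under 50 but half or more replicates reach 50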;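 further: yeast exposed to compound for 9 h at 30 °C; higher score means more reporter readthrough which indicates perturbed polyadenylation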
# * marks the source's active call; other numbers are inactive results; ? = inconclusive; nt = not tested or not shown.
SMILES,Platelet DG rel,AHR act,HIF activator,pCIP destab,PolyA inhibitor
CCc1nc2c(sc3nc4c(cc32)COC(C)(C)C4)c(=O)n1Cc1ccccc1,7,5,0,12,11
CCC(=O)Oc1ccc(-c2nc(-c3cccnc3)no2)cc1,81*,-2,1,-2,-42
CCCOc1ccc2[nH]c(C(=O)N/N=C/c3cc(OC)c(OC)c(OC)c3)cc2c1,0,35,-17,-5,-13
Cn1ncc(Br)c1C(=O)Nc1cccc(C(F)(F)F)c1,-1,71*,0,-7,10
CCc1nc(SCC(=O)c2cccc([N+](=O)[O-])c2)n[nH]1,23,4,-1,-7,-6
Cn1c(SCC(=O)Nc2ccccc2)nnc1-c1ccc(NC(=O)CCc2ccccc2)cc1,5,0,26*,-5,3
CN1C(=S)SC(N(O)C(=O)Nc2cccc3ccccc23)C1(C)C (stereo unspecified),5,75*,0,-7,-2
Cc1ccc(C(=O)NCC(=O)O)o1,-2,2,0,-13,5
COc1cccc(-n2c(N)cc(=O)nc2SCC(=O)N2CCN(c3ccccc3)CC2)c1,-6,-1,0,11,-4
COC(=O)C1=C(C)Nc2c(c(=O)n(C)c(=O)n2C)C1c1ccc(Cl)cc1 (stereo unspecified),1,-3,0,-3,6
CCN(C(=O)c1ccc(NC(C)=O)cc1)c1ccccc1,0,3,0,6,-12
C/C(CC(=O)Nc1cc(Cl)ccc1Cl)=N\NC(=O)c1ccccc1Br,0,71*,0,11,14
Clc1ccc(-c2n[nH]c3c2Cc2ccccc2-3)cc1Cl,1,60*,1,9,-7
CCCCC(=O)NC(c1ccc(Cl)cc1Cl)c1ccc2cccnc2c1O (stereo unspecified),1,nt,28*,-11,-13
Cc1ccc(Cl)cc1NC1=NC(=S)N(C(C)C)C12CCCCC2,2,1,-1,6,-11
O=Cc1cc2ccccc2nc1SCc1ccc(Cl)cc1,-7,30,0,9,0
COc1cc(NC(=O)C/C(C)=N/NC(=O)Cc2ccc(Cl)cc2)c(OC)cc1Cl,4,81*,-1,-6,11
CSc1nc2sc3c(c2c(=O)[nH]1)CCC(C)C3 (stereo unspecified),1,69*,nt,-17,-14
c1ccc(-c2nccc(-c3ccc4c(c3)OCO4)n2)cc1,8,79*,5,0,-10
CCCCNC(=O)CN1C(=O)COc2ccc(S(=O)(=O)N3CCCCCC3)cc21,-5,12,46*,-14,6
O=C(N/N=C\c1ccc(Sc2ccccn2)o1)c1cccc(Br)c1,10,61*,0,-4,-10
C=CCNc1nc(-c2sc(NC(=O)CC)nc2C)cs1,2,70*,1,-3,9
CCN(C(=O)COC(=O)CNS(=O)(=O)c1ccc(SC)c([N+](=O)[O-])c1)C1CCCCC1,2,0,0,nt,11
Cc1ccccc1CNc1ccc(C(CC(N)=O)NC(=O)c2ccccc2)cc1[N+](=O)[O-] (stereo unspecified),5,2,-1,0,12
OCCCCC#Cc1c(-c2ccsc2)sc2ccccc12,2,49*,0,8,-5
SMILES,Platelet DG rel,AHR act,HIF activator,pCIP destab,PolyA inhibitor
Cc1cc(NC(=O)CNCC(c2ccccc2)N(C)C)c([N+](=O)[O-])cc1C (stereo unspecified),-9,6,3,-13,-3
CC(C)CCN1C(N(C)C)=NC[C@@H]1C,nt,-1,nt,nt,nt
Cc1cc(-n2c(SCC(=O)NCc3cccs3)nc3n[nH]c(C)c3c2=N)ccc1Cl,1,70*,0,-3,10
COc1ccc(N(CC(=O)NC2CCCCC2)C(=O)CNC(=O)c2ccco2)cc1,8,-1,0,3,8
Cc1cc2ncn(/N=C/c3ccc4c(c3)OCO4)c2cc1C,-8,55*,0,4,-9
Cc1ccc(N/C=C/C(=O)c2cccs2)cc1,52*,2,-2,-22,20
CCN(CC(=O)Nc1ccccc1C(F)(F)F)C(=O)CCc1c(C)[nH]c(=O)c(C#N)c1C,65*,-1,0,-3,3
COC(=O)N/N=C\c1cc2c(cc1Br)OCO2,4,43,0,0,11
COc1cc(/C=N/NC(=O)CSc2cc(C)c(Br)cc2C)ccc1O,0,6,0,9,-4
O=C(COc1ccccc1)N(Cc1cccc(F)c1)C1CCS(=O)(=O)C1 (stereo unspecified),-2,2,18*,-2,-2
ClC(Cl)(Cl)c1nc(N/N=C/c2ccncc2)c2ccccc2n1,-4,67*,0,-2,2
CC(=O)N1CCN(c2ccccc2NC(=O)c2ccc(C#N)cc2F)CC1,0,71*,-1,0,17
O=C(Nc1cccc(C(F)(F)F)c1)c1cccnc1NCCO,-6,52*,0,-3,-4
Cc1cc(C(=O)N2CCCC(N3CCN(c4cccc(C(F)(F)F)c4)CC3)C2)no1 (stereo unspecified),17,5,0,-3,-2
Cn1/c(=N/NC(=O)c2ccccc2Br)sc2ccccc21,-2,48*,4,-2,-7
CC(C)(C)c1csc(N/N=C/c2ccc(O)cc2)n1,2,72*,4,-12,22
CC(=O)Nc1cccc(NC(=O)c2ccccc2OCc2ccccc2)c1,20,20,0,-8,-5
CC(C)=CCC/C(C)=C/COc1c2occc2cc2ccc(=O)oc12,nt,69*,nt,nt,nt
Brc1ccc(C2=CC(c3ccco3)n3nnnc3N2)cc1 (stereo unspecified),-1,52*,1,-1,13
CCn1c(C)csc1=NC(=O)c1ccccc1,-3,61*,2,-1,0
c1ccc2[nH]c(-c3ccc4c(c3)OCO4)nc2c1,73*,1,0,nt,-4
Cc1cc(/C=C(/C#N)c2nc3ccccc3[nH]2)c(C)n1-c1cccc([N+](=O)[O-])c1,2,-5,1,-7,-21
O=C(Nn1c(-c2ccc(Br)cc2)nc2ccccc2c1=O)c1ccc([N+](=O)[O-])cc1,1,62*,0,-12,12
COc1ccc(C(=O)Nc2cc(OC)nc(OC)n2)cc1,56*,9,2,11,-1
COc1cccc2cc(-c3nc4ccccc4o3)c(=O)oc12,2,18,1,1,103*
SMILES,Platelet DG rel,AHR act,HIF activator,pCIP destab,PolyA inhibitor
O=C(COC(=O)c1cnccn1)N=c1sccn1Cc1ccccc1Cl,6,-1,0,nt,-9
O=C(NC1CCc2ccccc21)c1cc(COc2cncc(Cl)c2)on1 (stereo unspecified),17,55*,3,-5,-18
Cc1cc(C)c2c(N)c(C(=O)Nc3cccc(C)c3C)sc2n1,-7,68*,-1,-16,-6
CCOc1cccc(/C=N/NC(=O)c2ccc3c(c2)OCCO3)c1O,4,10,12*,1,19
C[C@@H]1C[C@@H]2OC(=O)[C@]3(C)[C@H]2[C@@H](OC3(C)O)[C@]2(C)C(=O)C=C[C@H]12 (stereo partly specified),3,0,1,-7,-13
CCOc1ccccc1NC(=O)c1cccc(NC(=O)CC(c2ccccc2)c2ccccc2)c1,-12,-4,0,-16,-13
